# Test results from paper PMC4336329 (PLoS ONE, 2015).
# The whole screen tested about 310,000 compounds, of which about 14,000 (4.5%) showed an effect of 50% or more. Effects have a minus sign here. This is one part of a sample in which strong results are shown more often than they occur.
# Target: human ether-à-go-go-related gene (hERG) potassium channel (human, UniProt Q12809)
# Test: primary screen, population patch clamp on CHO cells stably expressing hERG; higher = less effect of the substance
# 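Further: peak tail current of the secondary pulse compared with the same well before compound.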
# human ether-à-go-go-related gene (hERG) potassium channel, sequence (Q12809 whole entry, looked up): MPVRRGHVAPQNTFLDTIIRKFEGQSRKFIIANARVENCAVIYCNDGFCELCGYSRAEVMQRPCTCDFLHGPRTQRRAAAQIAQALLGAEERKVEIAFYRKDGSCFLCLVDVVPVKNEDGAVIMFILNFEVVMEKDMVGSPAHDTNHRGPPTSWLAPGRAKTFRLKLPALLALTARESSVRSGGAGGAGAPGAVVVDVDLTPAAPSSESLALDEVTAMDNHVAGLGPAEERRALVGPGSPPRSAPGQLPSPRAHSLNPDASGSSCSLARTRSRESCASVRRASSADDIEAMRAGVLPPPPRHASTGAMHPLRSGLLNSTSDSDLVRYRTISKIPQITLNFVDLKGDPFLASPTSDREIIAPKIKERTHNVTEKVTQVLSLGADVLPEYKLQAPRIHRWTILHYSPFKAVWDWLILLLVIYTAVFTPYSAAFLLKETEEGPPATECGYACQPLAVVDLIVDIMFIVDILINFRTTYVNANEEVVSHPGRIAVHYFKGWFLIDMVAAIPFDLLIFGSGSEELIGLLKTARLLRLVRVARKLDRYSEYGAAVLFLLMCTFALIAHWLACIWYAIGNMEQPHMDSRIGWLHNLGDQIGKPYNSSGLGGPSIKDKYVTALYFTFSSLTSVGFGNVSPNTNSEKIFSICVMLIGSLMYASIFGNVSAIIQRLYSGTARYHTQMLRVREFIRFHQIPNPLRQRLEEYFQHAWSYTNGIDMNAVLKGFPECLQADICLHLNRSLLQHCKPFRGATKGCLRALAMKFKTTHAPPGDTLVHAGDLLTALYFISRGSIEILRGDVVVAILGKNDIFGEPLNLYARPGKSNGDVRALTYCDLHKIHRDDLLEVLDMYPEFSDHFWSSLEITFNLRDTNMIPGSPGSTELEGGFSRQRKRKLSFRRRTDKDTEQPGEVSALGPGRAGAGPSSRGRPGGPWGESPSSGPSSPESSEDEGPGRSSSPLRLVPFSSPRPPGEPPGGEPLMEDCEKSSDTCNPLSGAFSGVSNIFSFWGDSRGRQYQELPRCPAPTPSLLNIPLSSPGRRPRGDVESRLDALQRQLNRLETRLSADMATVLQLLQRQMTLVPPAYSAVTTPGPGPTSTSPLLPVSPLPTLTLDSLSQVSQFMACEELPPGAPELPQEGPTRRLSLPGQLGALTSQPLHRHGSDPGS
row,SMILES,"hERG current change (%, negative = inhibition) at 10uM"
1,O=C(c1ccc(F)cc1)N1CCC(n2nnc3ccccc32)CC1,-33.3%
2,O=C(Nc1cccc(C(=O)N2CCN(c3cccc(Cl)c3)CC2)c1)c1ccccc1,4.69%
3,Cc1ccccc1C(=O)NC1CCN(Cc2nnnn2C2CCCC2)CC1,3.85%
4,CCCCOC(=O)c1ccc(NC(=O)/C=C/c2cccs2)cc1,-17.1%
5,CCc1nnc(NC(=O)C2CCN(C(=O)c3ccco3)CC2)s1,-0.31%
6,O=C(NCCc1ccc(Cl)cc1)c1nnc(Cc2ccc(Cl)cc2)o1,10.1%
7,CC(=O)Nc1cccc(NC(=O)CSc2nccn2Cc2ccco2)c1,14%
8,C/C(=N\N1CCN(Cc2ccccc2Cl)CC1)c1ccc(F)cc1,2.05%
9,CCOc1ccc2nc(NC(=O)c3cnccn3)sc2c1,2.76%
10,COc1ccc(C(C(=O)NC2CCCC2)N(Cc2cccnc2)C(=O)Cc2cccs2)cc1OC (stereo not shown),-1.66%
11,CCOC(=O)C1(CCCc2ccccc2)CCN(Cc2cn(CC)nc2C)CC1,-74.1%
12,CSc1ncc(CN2CCc3c([nH]c4ccccc34)C2c2cccc(O)c2)cn1 (stereo not shown),-22.9%
13,CCOC(=O)c1ccc(NC(=O)c2ccc3c(c2)C(=O)N(CC2CCCO2)C3=O)cc1 (stereo not shown),-1.87%
14,Cc1ccc(N(CCCCN2C(=O)c3ccccc3C2=O)C(=O)c2ccc(Cl)s2)cc1,2.79%
15,O=C(Nc1ccccc1N1CCN(C(=O)c2ccccc2)CC1)c1cc(Br)ccc1Cl,-55.6%
16,CN1C(=O)/C(=C\c2ccncc2)SC1=Nc1ccccc1,-11.2%
17,COc1cc([N+](=O)[O-])ccc1NC(=O)Nc1ccc2c(c1)OCCO2,25.3%
18,c1ccc(CN2CCN(C(c3ccccc3)c3nnnn3Cc3ccccc3)CC2)cc1 (stereo not shown),-64.7%
19,CCOCCCNC(=O)C1CCN(Cc2cccc(OCc3ccccc3)c2)CC1.O=C(O)C(=O)O,-14.1%
20,COc1cc(CNCCCN2CCOCC2)c(Br)cc1OC(C)C.Cl,5.58%
21,CC(=O)c1ccc(C(=O)NC2CCCN(Cc3ccc(Cl)cc3)C2)s1 (stereo not shown),-66.4%
22,O=C(Cc1ccccc1)NC(=S)Nc1ccc(OC(F)F)cc1,-2.31%
23,C=CCNC(=O)C1CCN(S(=O)(=O)c2ccccc2)CC1,-2.98%
24,COc1ccc(C2C(C#N)=C(/N=C/N3CCOCC3)OC3=C2C(=O)CC(C)(C)C3)cc1OC (stereo not shown),-13.5%
25,OC(C#Cc1ccccn1)c1cccs1 (stereo not shown),3.9%
26,Cc1cccc(N2CCN(CC(=O)Nc3nccs3)CC2)c1C,-45.3%
27,CCC(C)(C)n1nnnc1C(c1ccc(C)cc1)N1CCN(C(=O)c2ccco2)CC1 (stereo not shown),-45.8%
28,COC(=O)c1ccccc1NC(=O)c1nc2nc(C)cc(C(F)F)n2n1,-5.65%

row,SMILES,"hERG current change (%, negative = inhibition) at 10uM"
1,COc1cc(OC)c(OC)cc1CN1CCN(Cc2cccc(F)c2)CC1.O=C(O)C(=O)O,10.2%
2,COc1ccc(C(=O)COC(=O)/C=C/c2ccc(S(=O)(=O)Nc3cccc(S(N)(=O)=O)c3)cc2)cc1,4.88%
3,CC1CC(C)CN(CCCn2c(=S)[nH]c3ccccc3c2=O)C1 (stereo not shown),-53%
4,Cc1ccc(C)c(S(=O)(=O)N/N=C/c2ccc(N(C)C)cc2)c1,16.1%
5,COc1ccc(N(CC(O)Cn2nnc3ccccc32)S(=O)(=O)c2ccc(C)cc2)cc1 (stereo not shown),-64.6%
6,C=CCNC(=O)c1onc(CS(=O)(=O)c2cc(C)cc(C)c2)c1C(=O)NCC=C,-8.18%
7,Cc1ccc(C(=O)N2CCN(c3ccc(NC(=O)c4ccc(Br)o4)cc3)CC2)cc1,-68.8%
8,O=C(N/C(=C\c1ccc(Cl)cc1)C(=O)N1CCOCC1)c1ccc([N+](=O)[O-])cc1,-83%
9,Cc1cccc(Nc2ccccc2C(=O)O)c1C,2.88%
10,CC1(C)NC(C)(C)c2nonc2/C1=N\O,-1.78%
11,Cc1ccc(-c2csc(NC(=O)c3ccco3)n2)cc1C,-15.6%
12,COc1ccc(CCNC(=O)CN(c2ccccc2)S(C)(=O)=O)cc1OC,-8.06%
13,Cc1cccc(CN2CCN(Cc3cccc4nonc34)CC2CCO)n1 (stereo not shown),-24.1%
14,Cc1ccc(OCCNC(=O)Cc2ccc(S(=O)(=O)N3CCOCC3)s2)cc1,-24%
15,O=C(OCc1cn(-c2ccc(Cl)c(Cl)c2)nn1)c1ccccc1Cl,-5.05%
16,CCC[C@H](CN[C@@H](CNC)[C@H](C)O)NCCc1ccc(OC)cc1,2.16%
17,CCN(CC)CCNc1ncnc2c1sc1nc(N3CCOCC3)c3c(c12)CCCC3,-32.8%
18,CC1CCCCC1NC(=O)Cn1cc([N+](=O)[O-])ccc1=O (stereo not shown),7.67%
19,COC(=O)c1ccc(Oc2c(C)oc3cc(OCc4cnn(-c5ccccc5)c4)ccc3c2=O)cc1,1.08%
20,ClCc1ncc(-c2ccc(Cl)cc2)o1,33.5%
21,CC1Cc2nc(SCC(=O)Nc3nc4ccccc4s3)n(C)c(=O)c2S1 (stereo not shown),-20.1%
22,CCCN(CC1CC1)C(=S)NC(=O)c1ccccc1Br,-4.58%
23,CCn1c(=Nc2ccc(N3CCOCC3)cc2)ccc2ccccc21,-66.8%
24,COc1ccc(CN(C)CC2CCCN(CCc3ccc(F)cc3)C2)c(OC)c1OC (stereo not shown),-74.8%
25,Cc1ccc(OCC(=O)NCC(=O)Nc2ccc(F)cc2)c([N+](=O)[O-])n1,-40.3%
26,Cc1nc2ccccn2c1C(=O)N/N=C/c1ccc([N+](=O)[O-])cc1,2.88%
27,Cc1ccc(-c2nnc(SCc3ccc(C#N)cc3)n2Cc2ccco2)cc1,-20.6%
